# Assay outcomes as filed in PubChem.
# HCMV inh – qHTS Assay for inhibitors of the human cytomegalovirus (HCMV); HFF cells, HCMV-luciferase reporter, 72 h; stronger effect = lower value; activity change, negative = inhibition, % at 57.5 µM; 410,000 compounds, 4.5% hits; AID 1259415, 2018; in the data active = activity change below about -60%; inconclusive = no clear call, values can overlap the other calls; inactive = above about -39%
#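 Compounds were evaluated in HFFs infected with an HCMV luciferase reporter virus (MOI 1 PFU/cell). Luciferase in lysates collected 72 h post infection served as the replication measure.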
# VACV Venus inh – qHTS for Stage-Specific Inhibitors of Vaccinia Orthopoxvirus: Venus Reporter Primary qHTS; Vaccinia virus Venus reporter expression, fluorescence; Potency, µM (titrated, usually from 36.5 µM), inactives show at the top dose activity change, negative = inhibition, usual class: inhibitors; 330,000 compounds, 0.46% hits; AID 720580, 2013; calls by dose curve; tested in A549 cells; also: potency is read from the fitted curve at half-maximal effect; nearly all actives have a fitted effect of over 30% in size
# Marburg entry inh – qHTS for inhibitors of binding or entry into cells for Marburg Virus; Potency, µM (top dose mostly 37.8 µM), for inactives: at the highest dose activity change, negative = inhibition, most hits filed as inhibitors; Marburg virus pseudotyped entry inhibition, cell reporter; AID 540276, 2011; 300,000 compounds, 1.8% hits; calls by dose curve; tested in HEK293 cells; also: potency is read from the fitted curve at half-maximal effect
# Lassa entry inh – qHTS for Inhibitors of binding or entry into cells for Lassa Virus; Potency, µM (series often up to 37.9 µM), inactives show top-dose activity change, negative = inhibition, usual class: inhibitors; Lassa virus pseudotype entry inhibition, cell reporter; 300,000 compounds, 1.2% hits; calls by dose curve; tested in HEK293 cells; also: potency is read from the fitted curve at half-maximal effect; nearly all actives have a fitted effect of over 50% in size
# Vaccinia mCherry – qHTS for Stage-Specific Inhibitors of Vaccinia Orthopoxvirus: mCherry Reporter Primary qHTS. AID 720579, 2013. Potency, µM (series often up to 36.5 µM), without a hit: at the highest dose activity change, negative = inhibition, usual class: inhibitors. Vaccinia virus mCherry reporter infection, fluorescence. 310,000 compounds, 0.63% hits; calls by dose curve; tested in A549 cells; also: potency is read from the fitted curve at half-maximal effect; nearly all actives have a fitted effect of over 35% in size
# FMDV inh – High Throughput Screening for Foot and Mouth Disease Virus Antivirals; FMDV antiviral cell-based qHTS; Potency, µM (highest dose often 57.9 µM), for inactives: at the top dose activity change, negative = inhibition, actives largely listed as inhibitors; 410,000 compounds, 1.2% hits; calls by dose curve; tested in HEK293T cells; also: read-out not given here; potency is read from the fitted curve at half-maximal effect; nearly all actives have a fitted effect of over 45% in size
# Starred values were filed as active, the others as inactive; i = inactive; ? = inconclusive; . = no result given; + = active, no number; ! = repeats disagree; [ ] = dose if it differs, or a comment. The list is not random: actives were taken first. Their share in the collection is about 6.5%. % is scaled to controls: 0 for no effect and ±100 for the full control effect.
SMILES,HCMV inh,VACV Venus inh,Marburg entry inh,Lassa entry inh,Vaccinia mCherry,FMDV inh
Cc1ccc(OCCN2CCN(C(=O)CCC(=O)Nc3nnc(C)s3)CC2)cc1,-101.2*,-5.2%,-2.6%[46.1 µM],-14.3%,-14.5%,?
N#Cc1c(N)nc(SCc2ccncc2)c(C#N)c1-c1cccs1,?,?,?,?,?,15.8µM*
Cc1ccc(Cn2nnc3c(=O)[nH]c(C4CCN(S(=O)(=O)c5cc(C)ccc5C)CC4)nc32)cc1,37.3,?,?,14.1µM*,-13.1%[1.46 µM],?
COCCN(C(=O)COC(=O)/C=C/c1ccc(C(F)(F)F)cc1)c1c(N)n(Cc2ccccc2)c(=O)[nH]c1=O,-10.9,?,-29.1%,?,12.6µM*,-29.0%
O=C(CCn1c(=O)c2cccn2c2cccnc21)N1CCN(c2cccc(C(F)(F)F)c2)CC1,-13.3,-6.0%,.,-4.8%[46.1 µM],-18.1%,?
O=C(Nc1ccc2nc(SCC(=O)N3CCCC3)sc2c1)c1ccc(F)cc1,25.1,-12.2%,-3.2%[46.1 µM],-21.9%[46.1 µM],-7.0%,-9.1%
COC1C(O)C(OC2CC[C@]3(C=O)C4C(OC(C)=O)C[C@@]5(C)C(C6=CC(=O)OC6)CC[C@]5(O)C4CC[C@]3(O)C2)OC(C)C1OC(C)=O (some centres not stated),.,-3.8%,.,.,-7.5%,-8.2%
O=C(O)CCCN1C(=O)C2C3C=CC(C2C1=O)C1C(=O)N(CCCC(=O)O)C(=O)C31 (configuration not stated),-3.8,-5.3%,0.2%,-13.8%,-10.4%,-8.9%
Cc1oc2ccc(O)c(CN(C)C)c2c1C(=O)c1ccccc1,10.5,-23.3%,11.2µM*,?,-21.4%,-0.4%
CN(C)c1ccc(/C=C(\C#N)C(=O)c2ccccc2)cc1,-62.9*,.,.,.,.,35.9%
CSc1nc(N(C)NC(=O)c2ccccc2)c2ccccc2n1,-23.3,?,?,?,?,-13.3%
CCCn1c(NC(=O)c2ccc([N+](=O)[O-])o2)nc2ccccc21,-62.8*,-9.6%,?,-28.7%,?,-9.1%
COc1ccc(-c2nn(C)c(=O)c3ccccc23)cc1NC(=O)COc1ccc(C)cc1,?,.,?,5.8µM*,.,?
O=C(O)c1cccc(N/N=C/c2ccc(F)c(F)c2)c1,32.7,-1.3%,?,3.98µM*,i,-32.6%
O=C(COc1ccccc1C(=O)Nc1ccccc1)Nc1ccccc1-c1ccccc1,.,-23.4%,.,.,-28.2%,.
Cc1ccc(OCC(=O)NC(=S)Nc2ccccn2)c(Br)c1,-62.5*,-10.3%,?,?,i,15.8µM*
Cc1cc(C(=O)NN=C2CC(=O)CC(C)(C)C2)c(C)o1,-20.3,-2.9%,?,2.3%,i,0.7%
Cc1c(C)n(Cc2ccccc2)c2ncnc(NN)c12,-73.4*,.,.,.,.,?
Cc1ccsc1/C=C/c1ccc2ccccc2n1,5.9,-9.3%,?,12.6µM*,-17.7%,-26.7%
Cc1cc(C)cc(C(=O)OC2C[C@H]3CC[C@@H](C2)N3C)c1 (some centres not stated),.,.,.,.,.,-17.4%
Cc1cc(C)c(N=C2CCCN2Cc2ccccc2)c(C#N)c1,-16.3,?,-7.6%,1.7%,.,1.5%
CN(CC1COCCO1)C(=O)c1cnn(-c2ncc3c(n2)-c2ccccc2CC3)c1C1CC1 (configuration not stated),.,-28.4%,.,.,?,34.6%
C=CCOc1ccc(/C(O)=C2\C(=O)C(=O)N(CCN(C)C)[C@@H]2c2cccs2)cc1,.,.,6.5%[46.1 µM],.,.,.
COc1ccc(CCNc2oc(COc3ccccc3Cl)nc2C#N)cc1OC,19.1,-22.5%,.,.,-28.5%,20µM*
Cc1ccc2occ(CN3CCOc4ccc(C(C)(O)COc5ccccc5)cc4C3)c(=O)c2c1 (configuration not stated),.,3.1%,.,.,-20.0%,-21.3%
SMILES,HCMV inh,VACV Venus inh,Marburg entry inh,Lassa entry inh,Vaccinia mCherry,FMDV inh
C[C@]12N[C@H](Cc3ccccc31)c1ccccc12,?,-8.9%,14.1µM*!,7.2%,-16.6%,?
CCCNC(=O)c1ccc(Cn2c(=O)c3cccn3c3cccnc32)cc1,-23.4,-4.7%,.,16.1%[46.1 µM],-13.3%,0.5%
CSc1ccc(CCNC(=O)c2cc3cc(S(=O)(=O)N4CCCCC4)ccc3n2C)cc1,-66.8*,-27.3%,.,-27.1%[46.1 µM],-26.7%,?
Oc1ccc(Br)cc1/C=N/Nc1ncc(-c2ccccc2)cn1,-32.5,7.0%,-33.5%,-25.2%,i,-13.8%
CC(=O)c1c(C)[nH]c(C(=O)OCc2csc(CC(=O)Nc3ccccc3C)n2)c1C,24.8,.,.,.,.,20µM*
CC(=O)c1ccc2noc(-c3ccc(Cl)cc3)c2c1,-61.8*,-1.8%,-14.4%[46.1 µM],4.2%[46.1 µM],-11.8%,-21.4%
COc1cc(CNCc2cccs2)ccc1OCC(=O)NC(C)(C)C,-24.5,-11.9%,9.2µM*,-3.0%,-23.8%,-14.9%
CN1C(=O)C(C(Nc2ccccc2)c2ccccc2)c2ccccc21 (configuration not stated),-4.1,.,.,.,.,.
COc1cc(NC(=O)Cn2c(=O)ccc3cc(S(=O)(=O)N4CCCC4)ccc32)cc(OC)c1,-29.5,-4.8%,.,?,-8.9%,?
CCCC(=O)N1c2ccccc2-c2nnc(SC)nc2OC1c1sccc1C (configuration not stated),20.1,-7.1%,-4.3%[46.1 µM],-0.2%[46.1 µM],-6.9%,-20.5%
COc1ccc(-c2c(C)nc3c(-c4ccc(F)cc4)cnn3c2N)cc1,14.7,.,.,.,.,31.4%
Cc1ccc(S(=O)(=O)CCSc2nc(C)cc(C)c2C#N)cc1,-39.4,10µM*,?,?,10µM*,.
Cn1c(SCc2ccccc2)nnc1C1CCCN(Cc2cccc3ncccc23)C1 (configuration not stated),.,-6.6%,.,.,-8.7%,-11.4%
CC(O)(COc1ccccc1)c1ccc2c(c1)CN(Cc1ccccn1)CCO2 (configuration not stated),.,-4.6%,.,.,-8.6%,-4.2%
CNc1c2cccc(C)c2nc2c(C(=O)NCCN(C)C)cccc12,-100.0*,2.24µM*,?,?,2.24µM*,?
CC(C)Cc1nc2cc(NS(=O)(=O)N(C)C)cc(C(=O)N3CCSCC3)c2n1C,.,0.8%,.,.,-0.8%,22.5%
CCCS(=O)(=O)NCc1c(C)ncc2c1CCN(C(=O)c1ccc(Cl)cc1)C2,.,-5.7%,.,.,-5.7%,2.7%
CCN(CC)S(=O)(=O)c1ccc(N2CCN(c3ccccc3OC)CC2)c(N)c1,-80.2*,-14.5%,?,?,?,22.4µM*
O=C1CCCCC1Nc1ccc2ccccc2c1 (configuration not stated),-32.5,-16.7%,3.55µM*,?,?,25.7%
CSc1c(CC(=O)Nc2ccc(F)cc2)n(Cc2ccccc2)c2ccccc12,-62.1*,-22.5%,?,-21.4%,-13.6%,-21.9%
Cc1cc(C)c2c(=O)cc(C(=O)Nc3ccc(C)c(Cl)c3)oc2c1,-10.7,?,7.8%[46.1 µM],?,i,1.0%
